Screening data from PubChem.
Most compounds without a hit are left out; they make up all but 3.1% or so of the library.
SKKanGAS inh – SKKanGAS growth inhibition. S. pyogenes SKKanGAS, kanamycin growth, BacTiter-Glo, 6 h. inhibition, % at 7.5 µM. 300,000 tested, 1.3% active;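 active means mean replicate score, as percent of positive control median, at least 50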;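 further: strain carries kanamycin resistance gene driven by streptokinase promoter and grows in 40 µg/ml kanamycin; loss of luminescence reflects streptokinase promoter inhibition or plain growth inhibition; 0% = median of DMSO wells and 100% = positive control at its reference dose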
CSC inhib – cancer stem cell inhibition. 300,000 tested, 1.1% active. inhibition, % at 7.5 µM. AID 2717. cancer stem cell-like cells viability, luminescence; in the data active means inhibition above about 75%; tested in HMLE shEcad cells
PP5 primary – blocks human protein phosphatase 5 activity. inhibition, % at 6.7 µM. P53041. purified PP5c, OMFP substrate fluorescence. AID 1987. 320,000 tested, 0.18% active;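 active means inhibition above the campaign's mean inhibition across all tested compounds plus 3 SD, cut at about 9.5% in these data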;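 further: 0% = DMSO only and 100% = 100 µM cantharidin control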
PP1 counter – blocks human PP1-alpha phosphatase, a PP5 counter-screen; P62136; purified PP1alpha, OMFP fluorescence; inhibition, % at 6.7 µM; 320,000 tested, 0.9% active;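 active means inhibition above the mean inhibition of all tested compounds plus 3 SD, computed separately for each screening campaign, cut at about 15% in these data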
Target sequence (P62136 whole entry, looked up): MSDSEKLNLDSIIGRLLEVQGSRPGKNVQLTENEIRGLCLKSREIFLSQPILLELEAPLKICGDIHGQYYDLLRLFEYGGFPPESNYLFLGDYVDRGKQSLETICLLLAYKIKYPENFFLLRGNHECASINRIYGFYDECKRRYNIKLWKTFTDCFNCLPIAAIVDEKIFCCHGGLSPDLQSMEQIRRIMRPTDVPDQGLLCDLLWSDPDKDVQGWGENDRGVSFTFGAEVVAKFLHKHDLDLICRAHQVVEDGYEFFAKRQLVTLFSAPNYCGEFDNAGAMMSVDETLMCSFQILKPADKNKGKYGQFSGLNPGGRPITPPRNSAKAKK
Beta cell apopt – beta cell apoptosis inhibition; protection from apoptosis, % (test concentration not listed); 300,000 tested, 0.8% active; INS-1E cytokine-induced death, ATP luminescence, 48 h; percent of positive-control rescue, neutral wells zero; AID 435005;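 active means Every replicate reaches about 75%, or at least half do and their mean reaches it too, limit read from the data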;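 further: 0% = cytokine-treated negative control wells and 100% = positive control rescue; higher means more ATP so stronger rescue from cytokine killing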
PP1 confirm – confirmation of human PP1 phosphatase inhibitors; shares compounds with PP1 counter; purified PP1alpha, OMFP substrate fluorescence; inhibition, % at 6.7 µM; 1,900 tested, 52% active;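 active means mean PP1 inhibition above a set limit taken from the earlier primary screen, cut at about 15% in these data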
PP5 inh counter – inhibits human PP5 phosphatase in PP1 counter-screen; shares compounds with PP1 counter; purified PP5c, OMFP fluorescence; inhibition, % at 6.7 µM; 1,900 tested, 4% active; AID 2360;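 active means mean PP5 inhibition over triplicate wells above about 9.5% taken from the earlier PP1 screen, limit read from the data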
Numbers without * were called inactive; u = inconclusive; x = not tested or not shown.

SMILES	SKKanGAS inh	CSC inhib	PP5 primary	PP1 counter	Beta cell apopt	PP1 confirm	PP5 inh counter
COc1ccc(C2CC(c3ccc(OC)cc3)n3nc(NC(=O)c4cccs4)nc3N2)cc1 (stereo not given)	12.9	-14.7	0.1	18.2*	-3.6	4.2	-3.9
CCn1c(=O)c(C(C)=O)c(O)c2ccccc21	-0.1	-1.2	-5.0	5.4	2.2	x	x
COc1ccccc1CCNC(=O)c1cccc(S(=O)(=O)N2CCc3ccccc3C2)c1	x	x	4.8	-2.9	1.0	x	x
COc1ccc(OC)c2sc(N(CCCN(C)C)C(=O)c3ccc(S(=O)(=O)N4CCc5ccccc5C4)cc3)nc12	3.9	100.5*	3.1	20.2*	100.1*	22.5*	1.2
CN(C)C(=N)c1n[nH]nc1SCc1ccc(Cl)c(Cl)c1	-1.9	-5.6	-0.5	24.8*	-3.7	-3.1	-5.7
O=C(NCc1cccnc1)C(=O)NC1CCCCC1	-0.6	-17.3	-0.5	3.1	-7.2	x	x
CCOC(=O)c1sc(/S(C)=N\S(=O)(=O)c2cccc(Cl)c2)c2c1CCC=C2 (stereo not given)	5.3	-23.1	-1.6	-2.1	-3.8	x	x
Cc1nnc(NC(=O)c2ccc(S(=O)(=O)N(C)Cc3ccccc3)cc2)o1	u	22.3	5.8	37.6*	0.1	30.3*	2.7
CC(C)(C)OC(=O)NCCCC[C@H](NC(=O)c1nc[nH]c1C(=O)NC(c1ccccc1)c1ccccc1)C(=O)OC(C)(C)C	27.4	34.7	3.4	10.6	23.8	x	x
CCOC(=O)C1=C(c2ccccc2)NC(=O)NC1c1cc(Cl)c(O)c(OC)c1 (stereo not given)	0.3	3.7	-2.1	0.3	-2.6	x	x
COCc1cc(=O)[nH]c(Cc2c(Cl)cccc2Cl)n1	-0.6	x	0.2	-1.1	x	x	x
COc1cc(/C=C2/SC(=S)N(Cc3ccccc3)C2=O)ccc1OCC(=O)O	20.4	20.1	2.4	20.3*	-5.5	11.8	-0.8
O=C(Nc1nnc(C2CC2)o1)c1ccc(S(=O)(=O)N2CCc3ccccc3C2)cc1	9.3	30.9	-2.0	30.1*	-1.9	31.0*	-1.0
O=C(CNC(=O)c1ccc(Cl)cc1)OCC(=O)c1ccccc1	-2.7	2.2	2.0	-0.5	-8.0	x	x
Cc1ccccc1C(=O)N1CCc2cc(-c3nc(NC(=O)Cc4ccc5c(c4)OCO5)sc3C)ccc21	32.9	0.5	4.0	19.1*	5.0	19.1*	2.7
Nc1ccc(S(=O)(=O)Nc2nccc(/C=C/c3ccc(Cl)cc3)n2)cc1	6.1	x	1.6	1.4	-6.6	x	x
CCOC(=O)c1cnc(-n2nc(C)cc2C)nc1N1CC(C)OC(C)C1 (stereo not given)	25.7	-20.5	3.2	2.5	-1.2	x	x
O=C(/C=C/c1cccs1)NC(=S)NNC(=O)Cc1cccs1	67.9*	34.4	0.7	24.6*	4.4	23.9*	-7.0
CN(C)C1=NCCN1CC1CCCCCC1	x	-7.1	0.3	-3.5	-7.6	x	x
O=C(NCC1CCCO1)c1ccc(Cl)c(S(=O)(=O)Nc2ccccc2)c1 (stereo not given)	-2.0	-14.3	1.3	-2.5	3.5	x	x
CCCCCCCN1C(Nc2ccccc2)=NC[C@@H]1CC(C)C	3.3	16.0	0.0	-3.0	29.7	x	x
Cc1cc(C)c2nc(-c3ccccn3)cc(C(=O)n3cccn3)c2c1	-2.0	x	-0.8	-0.1	x	x	x
CCOC(=O)c1cc(NC(=O)C2C3C=CC(O3)C2C(=O)O)cc(C(=O)OCC)c1 (stereo not given)	0.3	-21.0	22.6*	16.9*	-1.6	-0.2	0.6
Cc1ccc(C(=O)OCCOc2cccc(Cl)c2)cc1S(=O)(=O)N1CCOCC1	0.2	15.2	2.0	4.6	2.1	x	x
Cc1ccc(-n2nc3c(c2NC(=O)/C=C\c2ccc4c(c2)OCO4)CSC3)cc1	4.7	-10.6	3.7	19.6*	-2.2	12.6	-1.6
SMILES	SKKanGAS inh	CSC inhib	PP5 primary	PP1 counter	Beta cell apopt	PP1 confirm	PP5 inh counter
COc1cc2nc(SCc3ccc(F)cc3)n(Cc3cccs3)c(=N)c2cc1OC	13.6	0.0	5.4	0.7	18.3	x	x
Cc1nnc(NC(=O)c2ccc3ccccc3c2)o1	x	8.4	-2.4	19.2*	-5.8	8.3	-2.4
Cc1cc(Cl)ccc1Oc1ccccc1C(=O)CC#N	1.2	25.5	1.3	19.8*	1.9	-0.1	-7.6
Cc1nn(-c2ccccc2)c(Cl)c1/C=N/Nc1ccc(S(=O)(=O)Nc2ccccc2C(=O)O)cc1[N+](=O)[O-]	118.6*	96.4*	3.3	19.9*	-1.1	10.6	-1.7
Cc1cccc(-c2nnc(NC(=O)c3ccc(N4C(=O)CCC4=O)cc3)s2)c1	1.6	-6.9	5.0	19.3*	-2.9	12.0	0.3
CC1CC(=O)c2c(cc3c(-c4c(O)cc(O)c5c(O)c6c(cc45)OC(C)CC6=O)c(O)cc(O)c3c2O)O1 (stereo not given)	107.4*	-1.3	1.0	69.7*	98.3*	48.2*	1.9
CC(NCC(O)c1ccc([N+](=O)[O-])cc1)C12CC3CC(CC(C3)C1)C2 (stereo not given)	2.9	8.9	-1.6	-1.8	5.8	x	x
CCOC(=O)CN(C(=O)COc1nc(-c2ccccc2)cc(C)c1C#N)c1ccccc1C	9.8	21.5	2.5	0.8	-3.1	x	x
O=C(NC(=S)Nc1ccc(F)c(Cl)c1)C1CC1	0.9	3.9	1.0	-1.6	-1.5	x	x
CCc1nnc2n1N=C(c1ccc(-c3cc(Cl)ccc3Cl)o1)CS2	-4.8	-0.3	1.8	23.1*	13.2	12.0	-3.7
CCc1nc(N2CCN(S(=O)(=O)c3ccc(Br)cc3)CC2)c2c(C)c(C)sc2n1	11.2	6.4	1.7	1.7	-4.8	x	x
CCOC(=O)c1ccc(NC(=O)COc2ccc(-n3cnnn3)cc2)cc1	7.0	5.0	1.1	20.0*	-4.1	4.7	-5.8
CN1/C(=C/C(=O)CSc2ccccc2C(=O)O)C(C)(C)c2ccccc21	7.8	-12.1	3.3	-5.3	41.8	x	x
CCc1cc2cccc(C)c2nc1SCC(=O)N1CCN(C(=O)c2ccco2)CC1	16.4	-11.9	-0.7	-1.0	1.4	x	x
